# Measurements: ChEMBL document CHEMBL3988442, “University of Dundee, Small-Polar-MMV Screening Library” (2021)
# The whole screen tested about 48,000 compounds, of which about 13,000 (27%) showed an effect of 50% or more. The list shows a part of the results.
# Tested on: Wolbachia pipientis
# Experiment: Anti-Wolbachia Cell-Based Screen
# Type: functional
# Design: scale not given: in the data most compounds retested in dose-response had high values
# Settings: 5 µM
row,Compound,Percent Effect [%]
1,Cc1ccc(Oc2ncccc2C(=O)O)c(C)c1,113.8
2,CC1CCCN(Cc2csc(-c3ncccn3)n2)CC1 (stereo unspecified),3.521
3,Cc1nc2c(c(N3CCC(O)(CN4CCCC4)CC3)n1)CCNCC2,-22.09
4,CN(C)c1nc2c(c(NCc3nnc4n3CCCCC4)n1)CCNC2,114.9
5,O=C1CCCCN1CCc1nc(-c2cccnn2)no1,94.65
6,Cc1nccc(CNC(=O)NCCOc2ccc(F)c(F)c2)n1,-14.18
7,CC(Cn1cccn1)NC(=O)Nc1ccccn1 (stereo unspecified),102.9
8,C=Cc1ccc(CN2CCCC3(CNC(=O)c4ccccc4O3)C2)cc1 (stereo unspecified),88.72
9,CCOCc1ncn2c1CN(C(=O)Nc1ccccc1)CC2,106.5
10,O=C(NCC1(Sc2ccccc2)CC1)c1cc[nH]n1,109.2
11,O=C(c1ccc(-n2cccn2)nc1)N1CCC(Nc2cccnn2)CC1,-1.733
12,O=C(NC1CCN(c2ccc(-c3ccccc3F)nn2)C1)c1cc[nH]n1 (stereo unspecified),3.887
13,CC(=O)N[C@@H]1CN(C(=O)c2ccoc2)C[C@H]1c1ccc(C)cc1,0.232
14,O=C(NCC(O)c1cccc(O)c1)C1CCN(C2CCCCC2)CC1 (stereo unspecified),-14.15
15,Cc1cc(C)c(CNC(=O)NCc2nnc3n2CCCC3)c(=O)[nH]1,-2.933
16,COCCNC(=O)CN(C)C(C)c1nc(C)no1 (stereo unspecified),119.8
17,c1ccc(CCCN2CCN(c3ccc4nncn4n3)CC2)cc1,101.5
18,CCCc1nnc(N2CCN(c3cccc(OC)c3)C(=O)C2)o1,11.57
19,CS(=O)(=O)Cc1nc(CNc2c(F)cc(F)cc2F)cs1,22.22
20,CC(C)NC(=O)Cn1cc(-c2ccccc2)cn1,1.398
21,Cc1ccc(-c2nc(CN3CCn4c(nnc4C4CC4)C3)no2)cc1,-10.52
22,O=C(NC1CC1)[C@@H]1CN(Cc2ccc3c(c2)OCO3)C[C@H]2OCC[C@H]21.O=C(O)C(F)(F)F,-3.513

row,Compound,Percent Effect [%]
1,Cc1cnc2n(c1=O)C(CC(=O)NCc1ccco1)CS2 (stereo unspecified),71.35
2,N#Cc1nccnc1NC1CCN(c2ccccc2Br)C1 (stereo unspecified),-11.54
3,CCOc1ccnc(N2CCN(C(=O)c3cccc(C#N)c3)CC2)n1,3.478
4,O=C(NCC1CC1)C1=NOC2(CCN(Cc3ccc4c(c3)OCO4)C2)C1 (stereo unspecified),-22.77
5,Cc1ccc(Cl)c(NC(=O)c2cccc(CN3CC[C@H](O)C3)c2)c1,25.72
6,O=C(COCCOc1ccccc1)N1CCCC(n2ccnc2)C1 (stereo unspecified),75.36
7,O=C(O)CNC(=O)Cc1csc(-c2cccc(Cl)c2)n1,95.07
8,O=C(NCCc1cccs1)N1CCC[C@H]1CO,-11.14
9,CCn1ccnc1CN(C)c1cc(OC)ncn1,2.5
10,COc1ccc(S(=O)(=O)N2Cc3c(CN(C)C)nn(C)c3C2)cc1.O=C(O)C(F)(F)F,-0.8573
11,CCOC(=O)C1CCN(CCCc2nnnn2-c2ccccc2)CC1,10.8
12,CN(C)C(=O)N1CCN(c2ccc(Cl)nn2)C(=O)C1,97.53
13,CN(C)S(=O)(=O)N1CCC2(COCc3cnc(-c4cccnc4)nc32)C1 (stereo unspecified),117.1
14,CC(C(=O)N1CCCN(Cc2ccc(C#N)cc2)CC1)n1ccnc1 (stereo unspecified),-13.4
15,CN(C)c1ncc(CNC(=O)Nc2ccccc2C(F)(F)F)n1C,9.124
16,CC(=O)N1CCN(C(=O)NCc2ccccc2Cn2ccnc2)CC1,-14.94
17,O=C(c1ccccn1)N1C[C@@H]2OCC(=O)N(CC3CCCCC3)[C@@H]2C1,1.178
18,O=C(NCCc1cccnc1)NC1CCOC2(CCCCC2)C1 (stereo unspecified),-5.946
19,CC(C)Cc1noc(CN2CCCN(C(=O)c3cccc(Cl)c3)CC2)n1,-52.16
20,Cc1ccsc1C(=O)N1CCc2ncc(CN(C)C)n2CC1.O=C(O)C(F)(F)F,-9.607
21,O=C(c1ccc2nccnc2c1)N1CCN(CCO)[C@@H]2CS(=O)(=O)C[C@@H]21,-5.397
22,O=C(NCc1cccs1)NCC(O)c1ccoc1 (stereo unspecified),136.2

row,Compound,Percent Effect [%]
1,CN1CCN(C(=O)Cc2cccc(F)c2)Cc2cccnc21.O=C(O)C(F)(F)F,-17.2
2,CN(C)C(=O)c1cccnc1SCc1ccccc1Cl,128.1
3,CCOc1cc(C(=O)NS(=O)(=O)c2cccc(C#N)c2)ccc1OC,121
4,CN(C)C[C@H]1OC[C@@H]2CCN(C(=O)NCc3cccc(F)c3)C[C@@H]21,12.45
5,Cc1cccc(OCC(=O)N(C)C2CCN(CC3CCOC3)CC2)c1 (stereo unspecified),-8.689
6,Cc1cc(Br)oc1C(=O)N1CCCN(CC(N)=O)CC1,-7.615
7,CO[C@H]1CN(C(=O)c2nc(-c3ccccc3)[nH]c2C)CC[C@H]1N,99.21
8,COc1ccc2c(c1)CCCN2Cc1nc2c(cnn2C)c(=O)[nH]1,-6.912
9,CC(C)(C)CNCC1(O)CCCN(Cc2ccccc2F)C1=O (stereo unspecified),-15.35
10,NC(=O)C(CNC(=O)CCc1ccsc1)Cc1ccc(F)cc1 (stereo unspecified),115.1
11,CC(CNC(=O)Nc1ccc(C#N)cc1)N1CCc2ccccc21 (stereo unspecified),15.75
12,CCNC(=O)CS(=O)(=O)NC1CCC(C)CC1 (stereo unspecified),91.13
13,Cc1[nH]c2ccc(Cl)cc2c1CCNc1ncnc2c1CCNC2,12.31
14,Cc1ccccc1CC(=O)N(C)C1CCCC1,-4.156
15,O=C1CCCN1CC1CN(C(=O)CC2CCCC2)Cc2nccn2C1 (stereo unspecified),-15.1
16,CCNC(=O)N1CCC(NC(=O)NCCc2cc(F)cc(F)c2)C1 (stereo unspecified),-1.465
17,O=C(NCCC1Cc2ccccc2C1)N1CCCC(O)C1 (stereo unspecified),-12.54
18,CN(CC(=O)NCc1ccccn1)CC1CCCN1c1cccnn1 (stereo unspecified),-6.159
19,CN(Cc1ccsc1)C(=O)Nc1cccnc1N1CCCC1,3.447
20,OC1(CNCc2noc(Cc3ccccc3)n2)CNCCOC1 (stereo unspecified),7.869
21,CSc1nccc(N2CCN(C)C3(CCC(=O)N(CC4CC4)CC3)C2)n1 (stereo unspecified),-14.1
22,O=S(=O)(c1ccc(F)cc1)N1CCCn2cnc(CN3CCCC3)c2C1,-4.272

row,Compound,Percent Effect [%]
1,CC(C)N(C)C(=O)C1=NOC2(CCN(C(=O)NCc3cccnc3)C2)C1 (stereo unspecified),-9.701
2,CN(CC1(C)COC1)C(=O)c1cc(-c2ccnn2C)nc2ccccc12,116.9
3,O=C(NC1CC(=O)N(Cc2cccc(F)c2)C1)c1ccncc1 (stereo unspecified),2.208
4,COc1c(C2CCCN2C(=O)c2ccco2)c(C)nn1C (stereo unspecified),-0.9591
5,CC(=O)N1CCS(=O)(=O)[C@@H]2CCN(S(=O)(=O)CC(C)C)CC[C@@H]21,8.105
6,COC(=O)C1CN(Cc2cc(F)ccc2Br)CCO1 (stereo unspecified),-7.364
7,Cn1cccc1C(=O)NCc1cn2c(n1)CN(C(=O)c1ccsc1)CC2,7.383
8,O=C(NCCNc1ccc(C(F)(F)F)cn1)c1ccc(Cl)cc1F,105.2
9,Cc1nc2ccccc2n(Cc2nnnn2C2CC2)c1=O,11.64
10,CCOC(=O)CN1CC(c2nc(-c3ccsc3)no2)C1.O=C(O)C(=O)O,-3.591
11,O=C(CCc1cccs1)N1CCC(N2CCNC2=O)CC1,8.278
12,CCc1ncc2c(n1)CN(Cc1cccc3c1OCCO3)CC2,-19.5
13,Cc1cn2nc(N3CCCC3Cn3nc(C)nc3C)sc2n1 (stereo unspecified),128.5
14,O=C(NCc1ccccc1CN1CCC(O)CC1)Nc1ccccn1,-0.8138
15,CC(C)c1nc(CNC2CCCN(c3cccnn3)C2)no1 (stereo unspecified),9.914
16,CC(C)CC(NC(=O)c1cnn(C)c1)C(=O)Nc1cc[nH]n1 (stereo unspecified),-3.159
17,O=C(c1ccc(Cl)cc1)N1CCC2(C1)C(=O)Nc1ccccc12 (stereo unspecified),123
18,COCCCNS(=O)(=O)c1cc(C)sc1C,1.598
19,Cc1noc(C)c1CN1CCOCC12CCN(c1cnccn1)CC2.O=C(O)C(F)(F)F,82.98
20,CCC(O)CN(Cc1ccccc1)S(=O)(=O)c1cnc(C)s1 (stereo unspecified),-9.422
21,CCN1CCN(C2CCN(Cc3c(C)noc3C)CC2)C1=O,-0.1089
22,Cc1nc(C2CCCN2C(=O)c2cc3c(s2)CCCC3)no1 (stereo unspecified),-3.152

row,Compound,Percent Effect [%]
1,Nc1nccnc1C(=O)N1CC(OCc2cccc3ccccc23)C1,-5.576
2,COc1ccnc(N2CCN(C(=O)CCc3nccs3)CC2)n1,-9.419
3,CC(O)CN(C)C(=O)Nc1ccn(-c2cccc(C(F)(F)F)c2)n1 (stereo unspecified),-1.587
4,CC(NS(C)(=O)=O)C(=O)N(C)Cc1cnn(-c2ccc(F)cc2)c1 (stereo unspecified),-5.663
5,COCCN1C(=O)CC(c2cccnc2)C12CCN(C)CC2 (stereo unspecified),113.4
6,Cn1nc(C(=O)NCc2cccc(Cn3ccnc3)c2)ccc1=O,-21.54
7,CCN(C)CC(=O)N1CCCC(c2nnc(CN3CCOCC3)n2C)C1 (stereo unspecified),14.42
8,COC(=O)C(C)(C)NC(=O)c1cc(COc2ccccc2OC)[nH]n1,-6.385
9,CC(O)CN1CC2(CCC1=O)CCN(Cc1cc(F)ccc1Cl)CC2 (stereo unspecified),0.5458
10,COc1ccc(OC)c(C2CCN(Cc3nc(C)n4ccccc34)C2)c1 (stereo unspecified),11.21
11,COc1cccc(S(=O)(=O)CCNCCn2cccn2)c1,2.314
12,CC1(C)Oc2ccc(NC(=O)c3ccc(=O)[nH]n3)cc2O1,-5.037
13,CCc1ccc(CN2C[C@@H](c3nc(C)no3)C[C@H]3OCC[C@H]32)o1.O=C(O)C(F)(F)F,3.351
14,CC(C)N(Cc1cccnc1)C(=O)CCSc1ccc(C#N)cc1,-11.64
15,COc1ccc(C(=O)O)c(OCC(=O)NC(C)c2ccccc2)c1 (stereo unspecified),-11.95
16,COc1cccn(Cc2nnc(-c3cccnc3)o2)c1=O,-29.57
17,COCCC(=O)N1C[C@H]2CCC[C@@]2(COC)C1,114
18,O=C(N[C@@H]1CN(Cc2ccsc2)[C@@H]2CCCO[C@@H]21)C1CC1,-8.929
